Test [1] concerns the target Cell division control protein 42 homolog (Homo sapiens) (UniProt P60953). Put plainly: activated mutant Cdc42 GTP-binding inhibitors, dose response, biochemical, multiplex bead flow cytometry, Bodipy-FL-GTP (AID 1333;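 active = fitted half-maximal concentration within the tested dose range, moderate curve steepness, a statistically real signal drop, and little compound fluorescence or tag-binding interference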). A general note: Flow cytometry measures light scatter and fluorescence of single cells or particles in a stream.
For test [2] the target is unchanged. The test is described as follows: wildtype Cdc42 GTP-binding inhibitors, dose response, biochemical, multiplex bead flow cytometry, Bodipy-FL-GTP (AID 1334). To be noted: bead-based flow cytometry, Bodipy-FL-GTP binding to GST-Cdc42; at 100 µM (top of the series) unless noted.
For test [3], the target named is GTPase HRas (Homo sapiens) (UniProt P01112). The test is described as follows: inhibitors of GTP binding to wildtype Ras, dose response, biochemical, multiplex bead flow cytometry (AID 1335;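 active = fitted half-maximal concentration within 10 nM to 100 µM, steepness 0.5 to 2, significant signal drop, low assay interference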). To be noted: bead-based flow cytometry, Bodipy-GTP binding to GST-Ras; at 100 µM (top of the series) unless noted.
The test system of test [4] is Ras-related protein Rab-7a (dog), GTP binding. Put plainly: Rab7 GTP binding inhibitors, potency, dose response, biochemical, wildtype, multiplex bead flow cytometry (AID 1336; call rule not given here).
In test [5] the target is Ras-related C3 botulinum toxin substrate 1 (Homo sapiens) (UniProt P63000). Put plainly: wildtype Rac1 GTP binding inhibitors, dose response, biochemical, multiplex bead flow cytometry (AID 1340;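 active = dose curve with midpoint inside tested range, moderate steepness, plateau gap beyond fit error, low compound glow and bead-link interference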). The following applies: GST-Rac1 beads, Bodipy-FL-GTP binding; at 100 µM (top of the series) unless noted.
For test [6], the target named is GTPase HRas (Homo sapiens) (UniProt P01112). Put plainly: activated Ras mutant GTP binding inhibitors, dose response, biochemical, multiplex bead flow cytometry (AID 1341;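 active = dose-response curve with midpoint inside the tested range, moderate steepness, significant amplitude and little compound fluorescence or bead-attachment interference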;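 note: GST-tagged constitutively activated Ras mutant immobilized on beads and multiplexed with other GTPases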).

For part of these data: Measured potencies and affinities stand elsewhere. Activity calls are given as the source filed them.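 Rule for the calls, unless noted: active = fitted half-maximal concentration within the tested range, moderate curve steepness, significant signal drop, and little compound fluorescence or bead-linkage interference; inactive = the rest.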

Sequence of Cell division control protein 42 homolog (Homo sapiens) (P60953 whole entry, looked up): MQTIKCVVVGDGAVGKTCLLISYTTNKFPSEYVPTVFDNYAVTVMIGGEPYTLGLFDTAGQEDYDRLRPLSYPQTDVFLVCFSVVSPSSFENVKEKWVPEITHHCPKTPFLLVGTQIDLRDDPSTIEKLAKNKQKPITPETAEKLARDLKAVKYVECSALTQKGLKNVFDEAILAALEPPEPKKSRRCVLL
Sequence of GTPase HRas (Homo sapiens) (P01112 whole entry, looked up): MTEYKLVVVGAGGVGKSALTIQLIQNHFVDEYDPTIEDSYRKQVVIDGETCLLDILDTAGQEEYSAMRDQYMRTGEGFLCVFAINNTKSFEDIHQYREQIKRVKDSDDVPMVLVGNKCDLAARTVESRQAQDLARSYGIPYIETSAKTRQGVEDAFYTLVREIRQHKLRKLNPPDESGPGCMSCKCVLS

Take `O=C(O)c1ccc(Nc2nc(-c3cc4ccccc4oc3=O)cs2)cc1O`: the outcome in test [1], in test [4] and in test [6] was inactive. The fluorescence, percent of control (lower = inhibition) in test [2] is 29.2%. In test [3], this molecule registered a GTP binding, percent of control of 74.6%. In test [5], this molecule showed a GTP binding signal, raw median fluorescence (lower = inhibition) (MCF (arbitrary fluorescence units)) of 177.

With `NS(=O)(=O)c1ccc(Nc2nc(-c3ccc(O)cc3O)cs2)cc1`, the result in test [1], in test [4] and in test [6] was inactive. In addition, the fluorescence, percent of control (lower = inhibition) in test [2] worked out at 25.1%. Besides, the GTP binding, percent of control in test [3] worked out at 67.8%. This molecule gave a GTP binding signal, raw median fluorescence (lower = inhibition) (MCF (arbitrary fluorescence units)) in test [5] of 152.

For the molecule `Oc1c(C=Nc2cccc3cccnc23)sc2ccccc12`, the result in test [1], in test [4] and in test [6] was inactive. The molecule further yielded a fluorescence, percent of control (lower = inhibition) in test [2] of 93.4%. This molecule also came in with a GTP binding, percent of control in test [3] of 177%. In addition, the GTP binding signal, raw median fluorescence (lower = inhibition) (MCF (arbitrary fluorescence units)) in test [5] worked out at 199.

Take `CCOc1ccccc1C(=O)Nc1cccc(-c2ccc3nncn3n2)c1`: the result in test [1], in test [4] and in test [6] was inactive. For the same molecule, the fluorescence, percent of control (lower = inhibition) in test [2] stood at 33.5%. This molecule came in with a GTP binding, percent of control in test [3] of 73.1%. Moreover, the GTP binding signal, raw median fluorescence (lower = inhibition) (MCF (arbitrary fluorescence units)) in test [5] stood at 194.

For the molecule `Cn1nc(C(=O)Nc2cccnc2)c2ccccc2c1=O`, the molecule was classed as inactive in test [1], in test [4] and in test [6]. In addition, the fluorescence, percent of control (lower = inhibition) in test [2] came to 49%. This molecule returned a GTP binding, percent of control in test [3] of 111%. The molecule also had a GTP binding signal, raw median fluorescence (lower = inhibition) (MCF (arbitrary fluorescence units)) in test [5] of 135.

For `OCCC1CN(Cc2ccccc2O)CCN1CCc1ccccc1` (stereo not given), the outcome in test [1], in test [4] and in test [6] was inactive. This molecule registered a fluorescence, percent of control (lower = inhibition) in test [2] of 34.2%. The molecule also registered a GTP binding, percent of control in test [3] of 82.7%. Further, the GTP binding signal, raw median fluorescence (lower = inhibition) (MCF (arbitrary fluorescence units)) in test [5] was found to be 255.

On to `COc1cccc(OCc2ccccc2Br)c1C(=O)O`, for which the outcome in test [1], in test [4] and in test [6] was inactive. The same molecule showed a fluorescence, percent of control (lower = inhibition) in test [2] of 51.9%. Further, the GTP binding, percent of control in test [3] stood at 206%. Also, the GTP binding signal, raw median fluorescence (lower = inhibition) (MCF (arbitrary fluorescence units)) in test [5] is 46.4.

As for `Nc1cccc(S(=O)(=O)c2cccc(N)c2)c1`, the result in test [1], in test [4] and in test [6] was inactive. Besides, the fluorescence, percent of control (lower = inhibition) in test [2] was found to be 96.8%. The molecule further yielded a GTP binding, percent of control in test [3] of 150%. Also, the GTP binding signal, raw median fluorescence (lower = inhibition) (MCF (arbitrary fluorescence units)) in test [5] was 191.

Take `O=C(c1nn2c(C(F)(F)F)cc(-c3ccc(F)cc3)nc2c1Cl)N1CCOCC1`: the result in test [1], in test [4] and in test [6] was inactive. In addition, the fluorescence, percent of control (lower = inhibition) in test [2] came out at 48.9%. Moreover, in test [3], the GTP binding, percent of control came out at 62.6%. For the same molecule, the GTP binding signal, raw median fluorescence (lower = inhibition) (MCF (arbitrary fluorescence units)) in test [5] came out at 189.

For the molecule `COc1ccc(OCc2oc3ccc(OC)cc3c2C(=O)O)cc1`, the result in test [1], in test [4] and in test [6] was inactive. The fluorescence, percent of control (lower = inhibition) in test [2] came to 53.9%. This molecule displayed a GTP binding, percent of control in test [3] of 82.7%. This molecule came in with a GTP binding signal, raw median fluorescence (lower = inhibition) (MCF (arbitrary fluorescence units)) in test [5] of 28.2.

In the case of `O=C(O)CCCCCNS(=O)(=O)c1cccc2c1C(=O)c1ccccc1C2=O`, the molecule was called inactive in test [1], in test [4] and in test [6]. This molecule returned a fluorescence, percent of control (lower = inhibition) in test [2] of 32.5%. For the same molecule, the GTP binding, percent of control in test [3] turned out to be 45.9%. The molecule further gave a GTP binding signal, raw median fluorescence (lower = inhibition) (MCF (arbitrary fluorescence units)) in test [5] of 0.

For `Cc1ccc(-c2csc3nc4c5ccccc5c(NCCCN(C)C)nn4c(=O)c23)cc1`, the molecule was classed as inactive in test [1], in test [4] and in test [6]. Besides, the fluorescence, percent of control (lower = inhibition) in test [2] was determined as 61.7%. In test [3], this molecule showed a GTP binding, percent of control of 96.5%. Further, the GTP binding signal, raw median fluorescence (lower = inhibition) (MCF (arbitrary fluorescence units)) in test [5] stood at 192.

In the case of `Cn1c(N/N=C/c2ccccc2)nc2sc3c(c2c1=O)CCC3`, the outcome in test [1], in test [4] and in test [6] was inactive. In addition, the fluorescence, percent of control (lower = inhibition) in test [2] stood at 71.9%. In test [3], this molecule showed a GTP binding, percent of control of 117%. The molecule also came in with a GTP binding signal, raw median fluorescence (lower = inhibition) (MCF (arbitrary fluorescence units)) in test [5] of 123.

For `O=[N+]([O-])c1cc2oc3c(c2c(C=NCc2ccccc2)c1O)CCCC3`, the result in test [1], in test [4] and in test [6] was inactive. Besides, the fluorescence, percent of control (lower = inhibition) in test [2] came to 44.5%. In addition, the GTP binding, percent of control in test [3] is 58.7%. In test [5], this molecule returned a GTP binding signal, raw median fluorescence (lower = inhibition) (MCF (arbitrary fluorescence units)) of 179.

With `CCOc1cc(/C=C2/NC(=O)NC2=O)cc([N+](=O)[O-])c1O`, the molecule was classed as inactive in test [1], in test [4] and in test [6]. This molecule also displayed a fluorescence, percent of control (lower = inhibition) in test [2] of 28.3%. In test [3], the GTP binding, percent of control turned out to be 64.7%. Also, the GTP binding signal, raw median fluorescence (lower = inhibition) (MCF (arbitrary fluorescence units)) in test [5] amounted to 146.

Source of the values: PubChem BioAssay.
